# Test results: PubChem BioAssay AID435026 (Broad Institute, 2010)
# Among all 1,000 compounds or so, about 410 (41%) were called active.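 Rule for the calls: active = fitted half-maximal inhibitory concentration no more than tenfold above the top dose tested; inconclusive = flat fit with 30 to 70% activity, or poor fit; inactive = half-maximal concentration beyond tenfold above the top dose.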 So high a share suggests a set chosen from earlier hits. Not all results are given here.
# Assay: compounds reducing YIC probe YFP/CFP ratio – biochemical, fluorescence FRET, counter-screen for RanGTP-importin-beta inhibitor project, dose response (AID 435026)
# Details: Purified YIC probe, intramolecular FRET ratio YFP/CFP
row,SMILES,IC50
1,CC(OC(=O)CNC(=O)c1cccc(F)c1)C(=O)NC1CCCCC1C (configuration not stated),> 50 µM (inactive)
2,CNC(=O)c1cc2c(ccc3ccccc32)oc1=N,7.06 µM (active)
3,CN1CCN(c2cc(=O)n(-c3ccc(Cl)cc3)c(=O)[nH]2)CC1,> 50 µM (inactive)
4,N#C/C(=C/c1ccc(N2CCCCC2)o1)C(=O)NCCc1c[nH]c2ccccc12,0.753 µM (active)
5,COc1cc(SC)ccc1C(=O)Nc1nc(C)cs1,> 50 µM (inactive)
6,CCCOc1ccc(Cn2ccnc2)cc1[N+](=O)[O-],> 50 µM (inactive)
7,Cc1ccc(NC(=S)NCCN2CCOCC2)cc1,> 50 µM (inactive)
8,CCN1CCc2nc(NC(=O)c3cc(F)c(F)cc3Cl)sc2C1,> 50 µM (inactive)
9,CC(=O)c1ccc(-c2ccc(Cn3c(C)nc4cc(N)c(C)nc43)cc2)cc1,> 50 µM (inactive)
10,CC1(C)CC(=O)NC=C(c2ccccc2)C1,> 50 µM (inactive)
11,Cc1ccc(N2CCN(c3ccc(C)cc3)C2c2ccccn2)cc1,> 50 µM (inactive)
12,COc1ccc(C(=O)C[n+]2ccc(N)c(C)c2C)cc1,> 50 µM (inactive)
13,Oc1c(CN2CCN(c3ccc(F)cc3)CC2)cc(Cl)c2cccnc12,> 50 µM (inactive)
14,Cc1ccc(-n2c(=O)c(C#N)cc3c(=O)n4ccccc4nc32)cc1C,1.78 µM (active)
15,CCN(CC)c1nc(-c2ccccc2)cc(C(F)(F)F)c1C#N,9.38 µM (active)
16,CCC(=O)Nc1c(S(=O)(=O)c2ccccc2)c2nc3ccccc3nc2n1Cc1ccccc1,17.3 µM (active)
17,Cc1nc2ccccc2c2oc(C(=O)NCCCN3CCC(C)CC3)cc12,> 50 µM (inactive)
18,CC(=O)N1CCc2c(sc(NC(=O)CCS(=O)(=O)c3ccc(C)cc3)c2C(N)=O)C1,38 µM (active)
19,COc1ccc(CCn2c(=N)c(C(=O)NCc3ccco3)cc3c(=O)n4cccc(C)c4nc32)cc1,50.2 µM (active)
20,CC(=O)c1cc(C#N)c(N2CC(C)OC(C)C2)nc1C (configuration not stated),> 50 µM (inactive)
21,COC(=O)c1ccc2c(C(C)(C)O)c(C(C)(C)O)[nH]c2c1,> 50 µM (inactive)
22,CCOC(=O)c1c(C)oc2cc(Br)c(OCC(N)=O)cc12,> 50 µM (inactive)
23,COc1ccc(-n2cnc3cc(NCc4ccco4)ccc32)cc1,> 50 µM (inactive)
24,OCCNCc1cccc(OCc2ccccc2Cl)c1,> 50 µM (inactive)

row,SMILES,IC50
1,CC1CN(c2cc(=O)n(-c3cccc(Br)c3)c(=O)[nH]2)CC(C)O1 (configuration not stated),> 50 µM (inactive)
2,CCCC(C)c1nnc(NC(=O)C2CC(=O)N(c3ccc(OCC)cc3)C2)s1 (configuration not stated),> 50 µM (inactive)
3,COc1ccc(C(=O)Cc2cnn(-c3ccccc3)c2)c(O)c1,> 50 µM (inactive)
4,CCOC(=O)c1oc2c(CN3CCN(CCO)CC3)c(O)c(CC)cc2c(=O)c1-c1nc2ccccc2s1,29.2 µM (active)
5,CCOc1ccc(N=Cc2c(O)n(-c3cccc(C)n3)c(=O)c3ccccc23)cc1,34.7 µM (active)
6,CC1CC(=O)N(CC(=O)Nc2cccc(Cl)c2)c2ccccc2S1(=O)=O (configuration not stated),> 50 µM (inactive)
7,CCCNS(=O)(=O)c1ccc2c(c1)CCCN2C(C)=O,> 50 µM (inactive)
8,COC(=O)c1cc2c(ccn2C)n1C,> 50 µM (inactive)
9,CC(C)C1C2=C(CC(C)(C)CC2=O)ON1c1ccccc1 (configuration not stated),> 50 µM (inactive)
10,O=C(NNc1c2ccccc2nc2ccccc12)c1cc2ccccc2cc1O,> 50 µM (inactive)
11,CCN1C(=O)/C(=C2/Sc3ccccc3N2CCCS(=O)(=O)O)SC1=S,15 µM (active)
12,C/C(=N\N)c1c(-c2ccccc2)c2cc(Br)ccc2[nH]c1=O,> 50 µM (inactive)
13,N#C/C(=C\c1ccc(N2CCOCC2)o1)C(=O)N1CCOCC1,5.73 µM (active)
14,COc1cccc(C(=O)c2cc3ccc(O)cc3oc2=O)c1,28.1 µM (active)
15,CN(C)CCCn1c(N)c(C#N)c2nc(C#N)c(C#N)nc21,25 µM (active)
16,O=c1cc(CN2CCN(S(=O)(=O)/C=C/c3ccccc3)CC2)c2ccc(O)cc2o1,44.1 µM (active)
17,CCN(CCO)C(=S)Nc1cc(C(=O)OC)ccc1C(=O)OC,> 50 µM (inactive)
18,CCn1c2ccccc2c2cc(NC(=O)CNC)ccc21,> 50 µM (inactive)
19,N#C/C(=C/c1ccc(N2CCOCC2)o1)C(=O)N1CCOCC1,5.08 µM (active)
20,CCN(CC(=O)Nc1cccc(S(=O)(=O)N2CCCCC2)c1)Cc1ccccc1,> 50 µM (inactive)
21,O=C(Nc1ccccc1-c1ccccc1)c1cccs1,> 50 µM (inactive)
22,N#Cc1c(N)n(CCOC(=O)c2ccc(Cl)cc2)c2nc3ccccc3nc12,3.73 µM (active)
23,Cc1cc(O)ccc1NC1=CC(=O)CC(C)(C)C1,> 50 µM (inactive)
